Values joined by “and” are separate entries in the source; they are usually repeats but may differ in a detail not shown here. Equal entries are not always repeated. Where two headings read alike, the source gives them in different places.
Tests used:
EIF2AK1 = details: concentration: 1 μM, replicates: in singlicate; n = 1
EPHA1 = details: concentration: 1 μM, replicates: in singlicate, n = 1
EPHA2 = details: concentration: 1 μM, replicates: in singlicate; n = 1
EPHA3 = details: concentration: 1 μM, replicates: in singlicate, n = 1
EPHA4 = details: concentration: 1 μM, replicates: in singlicate, n = 1
EPHA5 = details: concentration: 1 μM, replicates: in singlicate; n = 1
EPHA6 = details: concentration: 1 μM, replicates: in singlicate, n = 1
EPHA7 = details: concentration: 1 μM, replicates: in singlicate; n = 1
EPHA8 = details: concentration: 1 μM, replicates: in singlicate, n = 1
EPHB1 = details: concentration: 1 μM, replicates: in singlicate, n = 1
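Further: KINOMEscan kinase panel screen.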

SMILES | %Inh (EIF2AK1) [%] | %Inh (EPHA1) [%] | %Inh (EPHA2) [%] | %Inh (EPHA3) [%] | %Inh (EPHA4) [%] | %Inh (EPHA5) [%] | %Inh (EPHA6) [%] | %Inh (EPHA7) [%] | %Inh (EPHA8) [%] | %Inh (EPHB1) [%] | %Inh (EPHA1; 1 µM) | %Inh (EPHA3; 1 µM) | %Inh (EPHA4; 1 µM) | %Inh (EPHA6; 1 µM) | %Inh (EPHA8; 1 µM) | %Inh (EPHB1; 1 µM)
CSc1ccc(NC2=C(c3ccccc3Cl)C(=O)NC2=O)cc1 [SB-342411] | 0 | 2 | 27 | 16 | 7 | 0 | 0 | 6 | 14 | 9 | – | – | – | – | – | –
Nc1nc(-c2ccc3c(N)n[nH]c3c2)cc(N2CCCCC2)n1 [GSK2228768] | 0 | 0 | 0 | 0 | 3 | 0 | 0 | 0 | 0 | 9 | – | – | – | – | – | –
CCCc1ccc(S(=O)(=O)NC2CCN(c3ccnc(Nc4ccc(OC)cc4)n3)C2)cc1 (centres unmarked) [GSK1379737] | 0 | 15 | 0 | 0 | 0 | 0 | 12 | 0 | 7 | 0 | – | – | – | – | – | –
COc1ccc(Nc2nccc(N3CCC(NC(=O)c4cccc(NC(C)=O)c4)C3)n2)cc1 (centres unmarked) [GSK1379732] | 0 | 0 | 20 | 1 | 0 | 0 | 0 | 0 | 0 | 1 | – | – | – | – | – | –
Nc1nc(-c2cccnc2)c(-c2ccnc3ccccc23)s1 [GW684083] | 0 | 0 | 21 | 12 | 4 | 0 | 8 | 0 | 9 | 6 | – | – | – | – | – | –
COc1ccc(-c2nc3n(c2-c2ccncc2)CCC3)cc1 [SKF-104493] | 0 | – | 0 | – | – | 0 | – | 0 | – | – | 18% and 0% | 0% and 18% | 0% and 17% | 10% and 7% | 8% and 0% | 0% and 22%
FC(F)(F)c1ccc(-c2nn3ncccc3c2-c2ccnc(Nc3cccc(C(F)(F)F)c3)n2)cc1 [GW828205] | 0 | 34 | 19 | 0 | 81 | 0 | 78 | 0 | 0 | 2 | – | – | – | – | – | –
Nc1nccc2scc(-c3ccc4c(c3)CCN4C(=O)Cc3cc(F)ccc3F)c12 [GSK2587663] | 0 | 11 | 17 | 0 | 12 | 0 | 25 | 6 | 20 | 7 | – | – | – | – | – | –
Cl.Fc1ccccc1COc1ccc(Nc2ncnc3ccc(-c4nnc(C(F)(F)F)o4)cc23)cc1Cl [GW424170] | 0 | 19 | 0 | 0 | 3 | 0 | 0 | 3 | 0 | 19 | – | – | – | – | – | –
Cl.c1ccc(Cn2ccc3cc(Nc4ncnc5ccccc45)ccc32)cc1 [GW275568] | 5 | 7 | 1 | 40 | 0 | 0 | 0 | 10 | 20 | 4 | – | – | – | – | – | –
Oc1ccc2ncnc(Nc3ccc(OCc4ccccc4)cc3)c2c1 [GI262866] | 0 | 11 | 0 | 0 | 6 | 0 | 16 | 3 | 14 | 14 | – | – | – | – | – | –
Cc1ccc(C)c(NC(=O)NCCNc2ccnc(Nc3ccc(F)cc3)n2)c1 [GSK1379878] | 0 | 6 | 11 | 0 | 0 | 0 | 0 | 0 | 3 | 0 | – | – | – | – | – | –
Nc1nc(-c2ccccn2)c(-c2ccnc3ccccc23)s1 [GW548057] | 0 | 6 | 0 | 15 | 0 | 0 | 6 | 13 | 20 | 5 | – | – | – | – | – | –
COc1ccc(NC(=O)c2ccc(-c3cc(-c4nnc(C)o4)ccc3C)cc2)cc1 [GW595885] | 0 | 8 | 7 | 0 | 7 | 0 | 0 | 0 | 6 | 0 | – | – | – | – | – | –
Fc1ccc(-c2ncn(CCCNCc3ccccc3)c2-c2ccncc2)cc1 | 0 | 4 | 10 | 0 | 6 | 7 | 23 | 0 | 19 | 15 | – | – | – | – | – | –
Cc1ccc(NC(=O)c2cccc(C#N)c2)cc1-c1ccc(C(=O)Nc2ccncc2)cc1 [GSK1398463] | 7 | 12 | 30 | 13 | 43 | 0 | 34 | 12 | 46 | 22 | – | – | – | – | – | –
Cl.Cl.c1ccc(-c2cc3ccncc3cc2OC2CCNCC2)cc1 [GSK1122999] | 13 | 11 | 13 | 0 | 9 | 0 | 12 | 5 | 13 | 25 | – | – | – | – | – | –
